Experimental findings from PubChem BioAssay are described below.

Calls of active or inactive are those of the source.

The target of one experiment is Albumin (Bos taurus) (UniProt P02769). As to the kind of experiment: bovine serum albumin binders on microarray, profiling panel, artefact control for SMM control protein annotation, biochemical, small-molecule microarray, Alexa647 label, 635/667 nm fluorescence (AID 1118).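 Also: score merges 667 nm emission intensity and signal-to-noise per printed compound spot.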 Conditions: BSA-A647 binding, fluorescence 635 nm, higher = more signal.
A short description of experiment [1]: small-molecule microarray binders of probe aXIP, primary screen, biochemical, NeuroSMM set, 635/667 nm fluorescence (AID 1119).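 Also: probe is the protein aXip251-270 applied at 1 µg/mL to compound-printed slides; binding of probe to printed compounds measured as 667 nm fluorescence plus signal to noise.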 Conditions: higher = more signal, called active from +8 up or from −8 down.
Experiment [2] is described as follows: small-molecule binders of probe aNOTCH3, primary screen, biochemical, small-molecule microarray, 635/667 nm fluorescence (AID 1120).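 Also: probe is a biotin-tagged antibody raised against NOTCH3 rather than NOTCH3 protein; score merges spot fluorescence near 667 nm with spot signal to noise.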 Conditions: higher = more signal.
Experiment [3] can be described thus: small-molecule binders of probe aNOTCH2, primary screen, biochemical, small-molecule microarray, 635/667 nm fluorescence (AID 1121).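 Also: score merges feature fluorescence read at 667 nm with its signal to noise.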 Conditions: higher = more signal.
Experiment [4] concerns the target Carbonic anhydrase 2 (Homo sapiens) (UniProt P00918). As to the kind of experiment: CAII small-molecule binders, profiling panel, biochemical, small-molecule microarray, Alexa647-labelled CAII (AID 1122). Conditions: CAII-A647 binding fluorescence, higher = more signal.
A short description of experiment [5]: COS7 lysate on small-molecule microarray, probe aHis, 635 nm (AID 1123).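 Also: z-score combines 667nm fluorescence intensity with signal-to-noise per printed compound spot.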 Conditions: COS7 cell lysate, fluorescence, higher = more signal.
The nature of experiment [6]: compound binding in COS7 lysate, probe aLAP1, primary screen, cell lysate, small-molecule microarray (AID 1124).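 Also: lysate comes from COS7 cells expressing LAP1 and is applied at 0.3 µg/mL; score merges spot fluorescence near 667 nm with signal-to-noise over triplicate slides.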 Conditions: probe aLAP1, fluorescence, higher = more signal.
In a further experiment the test system is Sam68 (KHDRBS1). As to the kind of experiment: Sam68 small-molecule binders, primary screen, biochemical, small-molecule microarray, 635 nm fluorescence (AID 1125).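 Also: score merges 667 nm channel intensity with signal to noise over triplicate slides.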 Conditions: small-molecule microarray binding, higher = more signal.
For experiment [7], the system named is Chordin-like protein 2 (CHRDL2). The experiment can be described thus: CHRDL2 small-molecule binders, primary screen, biochemical, small-molecule microarray, 635 nm fluorescence (AID 1126).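 Also: printed compound slides probed with Chrdl2 protein at 4 µg/mL for 1 h at 4 C; score merges 667 nm emission intensity with signal to noise over three replicate slides.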 Conditions: small-molecule microarray binding, fluorescence 635 nm; higher = more signal.
Experiment [8] deals with Concanavalin-A (Canavalia ensiformis) (UniProt P02866). The experiment can be described thus: ConA small-molecule binders, primary screen, artefact control for SMM control protein annotation, biochemical, small-molecule microarray, Alexa647 label, 635 nm (AID 1127).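 Also: z combines 667 nm emission intensity with signal-to-noise across three replicate slides.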 Conditions: ConA-A647 binding fluorescence, higher = more signal.
The nature of experiment [9]: anti-His antibody binders, primary screen, artefact control for SMM control protein annotation, biochemical, small-molecule microarray, 635 nm fluorescence (AID 1128).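 Also: score merges feature fluorescence with signal-to-noise for each printed compound spot.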 Conditions: anti-His Alexa647 antibody binding, higher = more signal.
In experiment [10] the test system is Human papillomavirus type 1a E7 protein (residues 1-88). As to the kind of experiment: HPV1a E7 small-molecule binders, primary screen, biochemical, small-molecule microarray, residues 1-88, 635 nm (AID 1129). Conditions: small-molecule microarray binding, fluorescence 635 nm; higher = more signal.
Experiment [11] addresses Focal adhesion kinase 1 (Homo sapiens) (UniProt Q05397). The experiment can be described thus: small-molecule microarray binders of FAK, primary screen, biochemical, 635/667 nm fluorescence, BSA, DTT (AID 1130).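 Also: composite of spot emission at 667 nm and signal to noise over triplicate slides.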 Conditions: PTK2 binding, 635 nm fluorescence, higher = more signal.
Experiment [12] has as its system Fibrinogen (Alexa647-labelled). As to the kind of experiment: fibrinogen binders on compound microarrays, profiling panel, artefact control for SMM control-protein annotation, biochemical, small-molecule microarray, 635/667 nm fluorescence (AID 1131).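 Also: z-score merges 667 nm fluorescence with per-spot signal-to-noise over triplicate slides.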 Conditions: fibrinogen-A647 binding fluorescence, higher = more signal.
For experiment [13], the target named is Follistatin (Homo sapiens) (UniProt P19883). The experiment can be described thus: follistatin binders on small-molecule microarrays, primary screen, biochemical, small-molecule microarray, 635/667 nm fluorescence (AID 1132). Conditions: FST binding, 635 nm fluorescence, higher = more signal.
For experiment [14], the target named is Fibroblast growth factor 2 (Homo sapiens) (UniProt P09038). As to the kind of experiment: FGF2 binders on small-molecule microarrays, primary screen, biochemical, small-molecule microarray, 635/667 nm fluorescence (AID 1133). Conditions: small-molecule microarray binding, FGF2, fluorescence 635/667; higher = more signal.
The nature of experiment [15]: mitochondrial membrane potential change in A549 cells, profiling panel, cell-based, JC-1 fluorescence, basal, 24 h, 100 nL (AID 1138).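 Also: A549 lung adenocarcinoma cells under basal conditions with no added stimulus; test concentration not given here.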 Conditions: higher = more signal.
The subject of the next experiment is Lefty1. The experiment can be described thus: Lefty1 binders on small-molecule microarrays, primary screen, biochemical, small-molecule microarray, 635/667 nm fluorescence (AID 1139). Conditions: small-molecule microarray binding, fluorescence 635/667; higher = more signal.
The test system of experiment [16] is wheat germ agglutinin (Triticum aestivum), Alexa647-labelled. The experiment can be described thus: wheat germ agglutinin binders on compound microarrays, profiling panel, artefact control for SMM control-protein annotation, biochemical, small-molecule microarray, 635/667 nm fluorescence (AID 1140).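 Also: score merges 667 nm feature emission with signal to noise over triplicate slides.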 Conditions: WGA-A647 binding, 635 nm fluorescence, higher = more signal.

The target in experiment [17] is Luciferin 4-monooxygenase (Photinus pyralis) (UniProt P08659). The experiment can be described thus: firefly luciferase enzyme inhibitors, primary screen, biochemical, luminescence, purified enzyme, 2006 set (AID 1141).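 Also: cell-free assay with purified firefly luciferase at 100 ng per well in PBS; test concentration not given here.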 Conditions: SteadyGlo luminescence, 30 min, higher = more signal, called active from +8 up or from −8 down.
Sequence of Luciferin 4-monooxygenase (Photinus pyralis) (P08659 whole entry, looked up): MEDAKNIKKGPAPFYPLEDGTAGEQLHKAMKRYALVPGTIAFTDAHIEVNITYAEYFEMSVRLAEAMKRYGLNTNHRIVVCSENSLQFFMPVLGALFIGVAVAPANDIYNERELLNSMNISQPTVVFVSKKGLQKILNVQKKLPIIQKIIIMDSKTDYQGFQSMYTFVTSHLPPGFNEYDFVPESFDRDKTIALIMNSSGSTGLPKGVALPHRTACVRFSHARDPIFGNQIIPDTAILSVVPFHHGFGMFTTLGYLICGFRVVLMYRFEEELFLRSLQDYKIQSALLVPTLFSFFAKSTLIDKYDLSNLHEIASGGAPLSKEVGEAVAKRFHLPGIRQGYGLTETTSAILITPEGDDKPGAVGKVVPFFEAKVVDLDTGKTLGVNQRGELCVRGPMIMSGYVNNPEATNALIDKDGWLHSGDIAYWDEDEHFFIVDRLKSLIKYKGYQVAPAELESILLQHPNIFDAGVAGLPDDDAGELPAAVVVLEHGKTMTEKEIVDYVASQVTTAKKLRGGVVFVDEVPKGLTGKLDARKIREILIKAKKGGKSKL

Sequence of Focal adhesion kinase 1 (Homo sapiens) (Q05397 whole entry, looked up): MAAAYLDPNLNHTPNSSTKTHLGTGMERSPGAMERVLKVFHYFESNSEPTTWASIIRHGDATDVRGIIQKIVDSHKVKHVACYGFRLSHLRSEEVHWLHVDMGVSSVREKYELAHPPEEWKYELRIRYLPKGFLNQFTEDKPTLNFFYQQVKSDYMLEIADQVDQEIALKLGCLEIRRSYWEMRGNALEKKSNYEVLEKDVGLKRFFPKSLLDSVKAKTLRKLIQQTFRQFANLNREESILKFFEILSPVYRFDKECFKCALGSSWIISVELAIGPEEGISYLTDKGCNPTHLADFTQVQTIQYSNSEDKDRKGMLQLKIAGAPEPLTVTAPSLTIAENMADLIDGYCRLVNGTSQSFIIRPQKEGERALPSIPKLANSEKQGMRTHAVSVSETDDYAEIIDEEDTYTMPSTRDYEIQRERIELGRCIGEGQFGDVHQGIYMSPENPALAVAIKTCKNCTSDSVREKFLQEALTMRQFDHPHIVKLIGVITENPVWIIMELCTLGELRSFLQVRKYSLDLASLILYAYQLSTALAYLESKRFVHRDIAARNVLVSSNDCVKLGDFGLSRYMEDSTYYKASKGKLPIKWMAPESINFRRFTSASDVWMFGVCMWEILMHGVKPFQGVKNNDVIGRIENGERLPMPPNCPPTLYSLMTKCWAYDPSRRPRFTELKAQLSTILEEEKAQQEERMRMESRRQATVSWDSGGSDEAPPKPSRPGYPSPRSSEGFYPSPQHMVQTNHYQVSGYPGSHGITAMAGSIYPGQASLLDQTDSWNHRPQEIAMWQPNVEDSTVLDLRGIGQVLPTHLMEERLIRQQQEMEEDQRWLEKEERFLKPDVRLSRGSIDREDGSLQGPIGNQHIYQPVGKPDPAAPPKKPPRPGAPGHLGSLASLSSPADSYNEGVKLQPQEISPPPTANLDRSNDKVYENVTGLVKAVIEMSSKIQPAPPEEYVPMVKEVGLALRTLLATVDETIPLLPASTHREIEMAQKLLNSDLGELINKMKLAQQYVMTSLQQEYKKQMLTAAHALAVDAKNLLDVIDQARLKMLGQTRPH
Sequence of Follistatin (Homo sapiens) (P19883 whole entry, looked up): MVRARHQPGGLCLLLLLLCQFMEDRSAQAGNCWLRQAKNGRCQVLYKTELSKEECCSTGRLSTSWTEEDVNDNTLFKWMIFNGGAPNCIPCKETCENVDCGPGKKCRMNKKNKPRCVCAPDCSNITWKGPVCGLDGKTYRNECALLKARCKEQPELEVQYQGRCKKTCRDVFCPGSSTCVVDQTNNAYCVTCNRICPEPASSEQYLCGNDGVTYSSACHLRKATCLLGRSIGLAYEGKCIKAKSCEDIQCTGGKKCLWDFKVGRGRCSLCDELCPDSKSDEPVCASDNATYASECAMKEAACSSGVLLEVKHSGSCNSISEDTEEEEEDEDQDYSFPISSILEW
Sequence of Fibroblast growth factor 2 (Homo sapiens) (P09038 whole entry, looked up): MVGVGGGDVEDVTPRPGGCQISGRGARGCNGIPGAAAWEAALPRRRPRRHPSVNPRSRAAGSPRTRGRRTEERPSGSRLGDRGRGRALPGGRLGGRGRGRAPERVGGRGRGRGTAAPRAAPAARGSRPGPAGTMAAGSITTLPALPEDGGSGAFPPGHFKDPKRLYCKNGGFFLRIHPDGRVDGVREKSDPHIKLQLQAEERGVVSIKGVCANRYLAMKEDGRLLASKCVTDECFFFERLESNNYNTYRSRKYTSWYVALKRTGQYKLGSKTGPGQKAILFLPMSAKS
Sequence of Albumin (Bos taurus) (P02769 whole entry, looked up): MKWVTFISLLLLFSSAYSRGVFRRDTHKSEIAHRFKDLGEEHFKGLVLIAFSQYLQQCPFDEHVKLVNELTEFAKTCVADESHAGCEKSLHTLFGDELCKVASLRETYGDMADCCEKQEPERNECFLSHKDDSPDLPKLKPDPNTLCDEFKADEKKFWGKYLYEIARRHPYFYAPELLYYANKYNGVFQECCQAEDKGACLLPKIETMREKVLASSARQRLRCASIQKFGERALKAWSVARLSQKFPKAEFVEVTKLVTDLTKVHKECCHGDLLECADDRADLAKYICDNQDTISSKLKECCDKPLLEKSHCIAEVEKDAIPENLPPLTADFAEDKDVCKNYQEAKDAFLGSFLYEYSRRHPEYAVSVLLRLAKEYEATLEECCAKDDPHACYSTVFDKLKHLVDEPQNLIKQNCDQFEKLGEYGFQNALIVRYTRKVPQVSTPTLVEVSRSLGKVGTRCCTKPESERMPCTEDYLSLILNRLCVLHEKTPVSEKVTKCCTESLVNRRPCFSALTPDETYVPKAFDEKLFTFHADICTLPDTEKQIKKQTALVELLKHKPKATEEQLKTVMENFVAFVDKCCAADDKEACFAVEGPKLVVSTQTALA
Sequence of Concanavalin-A (Canavalia ensiformis) (P02866 whole entry, looked up): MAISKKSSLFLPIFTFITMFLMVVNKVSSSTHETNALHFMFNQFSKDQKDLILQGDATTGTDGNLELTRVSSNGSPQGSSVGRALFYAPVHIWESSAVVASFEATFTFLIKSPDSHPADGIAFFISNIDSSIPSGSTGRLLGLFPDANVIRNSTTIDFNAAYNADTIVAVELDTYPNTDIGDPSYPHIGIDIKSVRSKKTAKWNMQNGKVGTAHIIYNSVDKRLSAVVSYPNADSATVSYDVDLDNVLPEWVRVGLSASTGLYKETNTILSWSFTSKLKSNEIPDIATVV

Take `C[C@]1(C(=O)NCCN2CCOCC2)c2ccccc2C(=O)N(Cc2ccccc2)[C@H]1c1ccc(CO)cc1`: the composite z-score with Albumin (Bos taurus) was -0.0435; in [2], -0.257; in experiment [3], -0.154; in experiment [4] it was 0.733; in experiment [5], 0.652; in [6], 0.389. For the same compound, the composite z-score with Sam68 (KHDRBS1) was -0.791; in experiment [7], -0.479; in experiment [8], 0.657; in [9] it was 1.6; in experiment [10], -0.385; in experiment [11] it was -0.43. Besides, the composite z-score is -0.665 in experiment [12]; 0.0342 in experiment [13]; -0.256 in experiment [14]; -0.718 with Lefty1; -0.208 in experiment [16]. In addition, the composite Z-score in [1] is -0.61 (inactive). Besides, the values for the z-score in experiment [15] and in experiment [17] were -1.19 and 1.47 (inactive), respectively.

Consider `CCCN1C(=O)[C@@]2(CCS(=O)(=O)c3ccccc3)N=C(c3ccc(OCCCO)cc3)O[C@H]2c2ccccc21`, for which the composite z-score in the experiment with Albumin (Bos taurus) was -0.676; in experiment [2], 0.0833; in [3], -0.0956; in experiment [4], 0.294; in experiment [5], 2.41; in experiment [6], 0.163. Moreover, the composite z-score worked out at 1.3 in the experiment on Sam68 (KHDRBS1); 0.637 in experiment [7]; 0.892 in experiment [8]; 2.79 in experiment [9]; 1.23 in experiment [10]; 0.494 in [11]. Besides, the composite z-score was 0.762 in experiment [12]; 1.4 in experiment [13]; 0.961 in [14]; 0.78 in the experiment on Lefty1; 0.46 in experiment [16]. For the same compound, the composite Z-score in [1] was -0.113 (inactive). Also, the z-score in [15] was 0.782; in experiment [17], -0.869 (inactive).

On to `COCCOC(=O)N1C(=O)[C@@]2(c3cc(C#CCCO)ccc31)[C@H](c1ccc(O)cc1)N1[C@H](c3ccccc3)[C@H](c3ccccc3)OC(=O)[C@H]1[C@@H]2C(=O)Nc1nc2ccccc2s1`, for which the composite z-score in the experiment with Albumin (Bos taurus) was 0.0742; in experiment [2], 0.272; in [3], -0.0649; in experiment [4], 0.16; in experiment [5] it was 0.372; in experiment [6] it was 0.403. Further, the composite z-score with Sam68 (KHDRBS1) was 1.29; in experiment [7] it was 0.633; in [8], 1.17; in [9], 0.607; in [10] it was 1.19; in [11] it was 0.214. Further, the composite z-score in [12] is 0.992; in [13] it was 1.27; in experiment [14] it was 0.955; in the experiment with Lefty1 it was 1.22; in experiment [16], 0.658. The composite Z-score in experiment [1] was -0.0844 (inactive). The z-score in experiment [15] was -2.54; in experiment [17], 0.0884 (inactive).

With `Cc1ccc([C@@H]2CC=C(C(=O)O)[C@H](c3ccccc3)N2S(=O)(=O)c2ccc(C)cc2)cc1`, the composite z-score turned out to be 1.02 with Albumin (Bos taurus); 0.254 in experiment [2]; 0.0344 in experiment [3]; 0.546 in experiment [4]; 2.36 in [5]; 0.581 in experiment [6]. For the same compound, the composite z-score in the experiment on Sam68 (KHDRBS1) is 1.31; in [7], -2.11; in [8], 1.22; in experiment [9], 2.65; in experiment [10], 1.24; in experiment [11] it was 0.574. Also, the composite z-score in [12] was 0.894; in [13], -0.358; in experiment [14] it was -0.847; with Lefty1, -0.691; in experiment [16], 1.35. Also, the composite Z-score in [1] is 1.1 (inactive). Further, the figures for the z-score in experiment [15] and in experiment [17] were -1.47 and 1.33 (inactive), respectively.

As to `COc1cccc([C@H]2N[C@H](C(=O)O)CC[C@@H]2C)c1`, the composite z-score is -0.207 in the experiment with Albumin (Bos taurus); -0.15 in experiment [2]; -0.129 in experiment [3]; 0.0689 in experiment [4]; -0.146 in [5]; -0.283 in [6]. Also, the composite z-score in the experiment with Sam68 (KHDRBS1) amounted to 0.0672; in experiment [7] it was 0.135; in [8], 0.334; in experiment [9], 0.184; in experiment [10], 0.335; in [11], 0.163. Besides, the composite z-score in experiment [12] was 0.363; in experiment [13], 0.0807; in experiment [14], -0.0305; with Lefty1, 0.223; in [16], -0.208. In addition, in experiment [1], the composite Z-score is -0.269 (inactive). Besides, the figures for the z-score in experiment [15] and in experiment [17] were -0.14 and -0.128 (inactive), respectively.
